In PubChem BioAssay AID2642 (Johns Hopkins Ion Channel Center, 2010):
Out of some 310,000 compounds screened, about 3,900 (1.3%) were called active.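 How the source made its calls: active means compounds whose thallium flux B-score, printed positive for inhibition, exceeds three library SD while starting fluorescence stays within three; inactive means the rest.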 Only a selection was taken, and actives are over-represented in it overall.

What follows are molecules tested against Potassium voltage-gated channel subfamily KQT member 1 (Homo sapiens) (UniProt P51787) (assay: inhibitors of human KCNQ1 channel, primary screen, cell-based, thallium flux, high-throughput (AID 2642;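 further: channel opened by potassium depolarization with thallium stimulus after 20 min compound exposure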)). Conditions: CHO-K1 KCNQ1, FluxOR thallium flux fluorescence, at 10 µM; active compounds read high.
Sequence of Potassium voltage-gated channel subfamily KQT member 1 (Homo sapiens) (P51787 whole entry, looked up): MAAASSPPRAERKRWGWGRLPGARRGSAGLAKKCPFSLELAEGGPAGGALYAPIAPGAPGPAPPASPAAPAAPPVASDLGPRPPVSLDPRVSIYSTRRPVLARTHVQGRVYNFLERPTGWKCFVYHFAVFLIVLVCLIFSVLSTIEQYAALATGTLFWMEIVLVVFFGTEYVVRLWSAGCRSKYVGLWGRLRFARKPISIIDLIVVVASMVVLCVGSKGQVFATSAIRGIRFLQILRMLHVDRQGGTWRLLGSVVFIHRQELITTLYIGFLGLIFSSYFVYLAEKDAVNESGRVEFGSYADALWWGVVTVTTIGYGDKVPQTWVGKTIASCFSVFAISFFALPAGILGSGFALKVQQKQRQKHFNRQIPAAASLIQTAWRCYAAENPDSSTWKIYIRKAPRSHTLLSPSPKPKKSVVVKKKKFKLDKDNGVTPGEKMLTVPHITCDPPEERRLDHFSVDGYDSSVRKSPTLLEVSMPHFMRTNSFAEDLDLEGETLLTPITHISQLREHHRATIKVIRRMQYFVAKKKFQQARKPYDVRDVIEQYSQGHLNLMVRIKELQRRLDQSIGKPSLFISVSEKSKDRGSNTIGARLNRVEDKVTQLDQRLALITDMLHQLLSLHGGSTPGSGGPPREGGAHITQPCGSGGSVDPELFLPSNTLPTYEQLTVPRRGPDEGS

SMILES | B-score
CC1CN(C(=S)Nc2ccc(Br)cc2Cl)CC(C)O1 (stereo not given) | inactive
O=C(NCC(c1ccco1)N1CCc2ccccc21)c1cccc(F)c1 (stereo not given) | inactive
CN(C)C(=O)c1ccc(NC(=O)c2ccccc2-c2ccccc2)cc1 | inactive
COc1cccc(N(CC(=O)Nc2cccc(N(C)S(C)(=O)=O)c2)S(C)(=O)=O)c1 | inactive
COc1cccc(NC(=O)CCNS(=O)(=O)c2ccc3c(c2)oc(=O)n3C)c1 | inactive
O=C(CNCCC1=CCCCC1)Nc1ccccc1N1CCCCCC1 | 12 (active)
CCc1ccc(NC(=O)COC(=O)c2cccs2)cc1 | inactive
C=CCSc1nc(N)cc(=O)[nH]1 | inactive
COc1ccc(CNC(=O)/C(C#N)=C/c2cccc(OC)c2OC)cc1 | inactive
CCCN(CC1COc2ccccc2O1)C(=S)Nc1ccc(C)cc1 (stereo not given) | inactive
Cc1nc2ccc(C(=O)N3CCN(c4ccccc4)CC3)cc2s1 | inactive
CCCc1nc(NCc2ccc3c(c2)OCO3)c2nnn(Cc3ccccc3Cl)c2n1 | inactive
CC(C)/C=N/NC(=O)c1cc(Br)ccc1O | inactive
O=S(=O)(c1cccc2nonc12)N1CCN(c2cccc(Cl)c2)CC1 | inactive
CC(C)(C)c1ccc(/C=C/C(=O)NC2CCS(=O)(=O)C2)cc1 (stereo not given) | inactive
CS(=O)(=O)c1ccc(Cl)c(NC(=O)COC(=O)c2cccc(S(=O)(=O)N3CCCC3)c2)c1 | inactive
Cc1ccc(C(=O)NCCN2CCOCC2)cc1C | inactive
Cc1cc(C)c(NC(=O)C[N+](C)(C)CC(O)COc2cccc3ccccc23)c(C)c1 (stereo not given) | inactive
Cc1cc(C)cc(OCC(=O)Nc2ccc(S(=O)(=O)Nc3ccccn3)cc2)c1 | inactive
Cc1ccc(C)c(N2CCN(C(=O)CCCn3c(=O)c4cccn4c4cccnc43)CC2)c1 | inactive
CCN(CC)CCN(C(=O)c1cc(Cl)sc1Cl)c1nc2cc3c(cc2s1)OCO3 | 7 (active)
O=C(O)c1ccc(OCC2CCCO2)cc1 (stereo not given) | inactive

SMILES | B-score
Cc1ccc(-c2noc(CSc3nnc(-c4ccccc4)n3C)n2)cc1 | inactive
COc1ccc(Cl)cc1NC(=O)NCC1CCN(Cc2ccccc2F)CC1 | inactive
CC(NC(=O)COC(=O)c1ccc2c(c1)OCO2)c1ccccc1 (stereo not given) | inactive
Cc1ccccc1OCC(=O)Nc1ccc2c(c1)ncn2C | inactive
NC(=O)c1ccc(NC(=O)COC(=O)c2c3c(nc4ccccc24)/C(=C\c2ccc4c(c2)OCO4)CCC3)cc1 | 7 (active)
O=C(Nc1ccc2c(c1)OCCO2)C(c1ccc(F)cc1)N1CCCCC1 (stereo not given) | inactive
COCc1cc(C)n(CC(=O)NCC2CCCO2)c(=O)c1C#N (stereo not given) | 6 (active)
CC(NC(=O)Cn1cc(C(F)(F)F)cc(Cl)c1=O)c1ccccc1 (stereo not given) | inactive
Cc1ccccc1OCC(=O)Nc1ccc(N2CCN(C(=O)C(C)C)CC2)c(Cl)c1 | 6 (active)
CCc1ccc(NC(=O)CCNS(=O)(=O)c2cccs2)cc1 | inactive
CCc1nnc(NC(=O)CSc2nnc(-c3ccncc3)n2Cc2ccccc2)s1 | inactive
O=c1cc(O)nc(SCc2ccccc2Cl)[nH]1 | inactive
CC(=O)NNC1=Nc2ccccc2N(C)C(C)C1 (stereo not given) | inactive
COc1cc(CC(=O)Nc2nc(-c3ccc(F)c(F)c3)cs2)cc(OC)c1OC | inactive
Cc1nc2ccccc2cc1OCc1ccc(F)cc1 | 11 (active)
CC(=O)N1CCCc2cc(S(=O)(=O)N3CCCC(C(=O)N4CCN(c5cccc(Cl)c5)CC4)C3)ccc21 (stereo not given) | 8 (active)
Cc1noc(C)c1CSCC(=O)Nc1nc2ccc(Oc3ccccc3)cc2s1 | 8 (active)
S=C(NCc1ccc(Cl)cc1)NC12CC3CC(CC(C3)C1)C2 | 11 (active)
N#Cc1cccc(CN2CCC(=O)N(CCO)CC2)c1 | inactive
CCOC(=O)c1c(NC(=O)CCCN2CCOCC2)sc2c1CC(C)(C)OC2 | inactive
CS(=O)(=O)N(CC(=O)Nc1ccc(F)cc1)C1CCCCC1 | inactive
S=C(Nc1cccc(Cl)c1)Nc1ccc2cn[nH]c2c1 | inactive

SMILES | B-score
CSc1ccccc1NC(=O)c1cc(C2CC2)on1 | inactive
COc1ccc(CNc2ccc3c(c2)CCC3)cc1OC | inactive
CCOC(=O)c1c(NC(=S)NC)sc2c1CCCC2 | inactive
C=CCn1nc(-c2ccccc2)c2c(C)onc2c1=O | inactive
COCOc1cc(O)c(C(=O)/C=C/c2ccc(OCOC)c(OCOC)c2)c(OCOC)c1 | inactive
O=C(NCCc1ccc(Cl)cc1)c1cccc(N2CCCC2=O)c1 | inactive
CCC(CC)C(=O)N1CCN(c2cccc(C)c2C)CC1 | inactive
Cc1ccccc1NC(=O)Nc1ccccc1N1CCCCC1 | inactive
CSc1nsc(NC(=O)Nc2ccccc2)n1 | inactive
CC(=O)N1CCC(C(=O)Nc2nc(-c3ccccc3)ns2)CC1 | inactive
Cc1cccc(NC(=O)c2cccnc2Cl)n1 | inactive
c1ccc2c(C[n+]3csc4ccccc43)cccc2c1 | inactive
CCSc1nsc(NC(=O)Nc2ccccc2OC)n1 | inactive
CNc1nc2c(C)cccn2c(=O)c1C=Nc1ccc(OC)cc1 | inactive
CCOC(=O)/C(C#N)=C/c1ccc(N2CCN(Cc3ccccc3)CC2)cc1 | inactive
CCc1noc(C)c1C(=O)Oc1ccc(N(C)S(=O)(=O)c2ccc(C)c(C)c2)cc1 | 9 (active)
NS(=O)(=O)c1ccc(CCNC(=O)CNC(=O)Cc2ccccc2)cc1 | inactive
Cc1cccc(CNS(=O)(=O)c2ccc(-c3cnc(C4CC4)o3)cc2)c1 | inactive
O=C(Nc1ccc(Cl)cc1)Nc1ccc(Oc2cccnc2)nc1 | 8 (active)
COc1ccc(NC(=O)c2sc3nc(C)nc(N4CCN(c5ccccn5)CC4)c3c2C)c(OC)c1 | inactive
CC(C)=CCc1c(O)c(CC=C(C)C)c2occ(-c3ccc(O)cc3)c(=O)c2c1O | 11 (active)
C=CCOC(=O)C1=C(C)OC(N)=C(C#N)C1c1ccc(F)cc1 (stereo not given) | inactive

SMILES | B-score
N#C/C(=C\c1ccc(N2CCOCC2)o1)C(=O)N1CCOCC1 | 7 (active)
Cc1cccc(N2CCN(C(c3ccc(N(C)C)cc3)c3nnnn3C(C)(C)C)CC2)c1C (stereo not given) | inactive
Fc1ccc2[nH]c3c(N4CCSCC4)ncnc3c2c1 | 8 (active)
CC(C)(O)C#Cc1ncc(C(F)(F)F)cc1Cl | inactive
Cc1nn(CC(=O)NCC2CCCO2)c(=O)c2cc3ccccc3n12 (stereo not given) | inactive
COc1cnn(-c2ccc([N+](=O)[O-])cc2)c(=O)c1Cl | inactive
O=C(OCC(=O)N(CCc1ccccc1)Cc1ccccc1)c1ccccc1[N+](=O)[O-] | 6 (active)
Cc1ccc(C(=O)OCC(=O)NC(=O)Cc2ccccc2)c(O)c1 | inactive
CCn1c(/C=C/Nc2ccccc2)[n+](CC)c2ccc(C(=O)OCC(F)(F)F)cc21 | 9 (active)
CCOc1cccc(=O)c2c(C)n(CC3CCCO3)c(C)c12 (stereo not given) | inactive
CC(=O)Oc1c(C(=O)c2nnc(C)o2)c(=O)n(Cc2ccccc2)c2ccccc12 | inactive
CCOC(=O)N1CCN(C(=O)c2cc3c(-c4ccc(Cl)cc4)nn(C)c3s2)CC1 | inactive
CCN(CC)CCN(C(=O)c1ccc(N2C(=O)CCC2=O)cc1)c1nc2cc3c(cc2s1)OCO3 | inactive
Cc1c(OC(C)C(=O)NCC2CCC(C(=O)O)CC2)ccc2c1oc(=O)c1ccccc12 (stereo not given) | inactive
CC(C)C[C@H](NC(=O)N1CCn2c1nc1ccccc12)C(=O)NC1CC1 | inactive
COc1ccc(S(=O)(=O)N2CCCCCC2)cc1C(=O)OCC(=O)Nc1cc(C)on1 | inactive
CCc1ccc(NC(=O)NC(C)c2ccc3c(c2)OCO3)cc1 (stereo not given) | inactive
Cc1ccc(S(=O)(=O)c2c(COC(=O)c3cccc(Cl)c3)c(-c3ccccc3)nn2C)cc1 | inactive
O=C(COC(=O)[C@H](Cc1ccccc1)NC(=O)c1cccs1)Nc1cc(F)ccc1F | 6 (active)
CCc1noc(C)c1C(=O)Nc1nc2ccc(OC)cc2s1 | inactive
O=C(N/N=C/C=C/c1ccccc1)C1CC1(c1ccccc1)c1ccccc1 (stereo not given) | inactive
O=C1CCc2cc(S(=O)(=O)N3CCC(C(=O)NCc4ccccc4Cl)CC3)ccc2N1 | 8 (active)

SMILES | B-score
O=C1c2ccccc2C(=O)N1c1cccc2ccccc12 | inactive
CCOC(=O)C1(Cc2ccccc2C(F)(F)F)CCN(C(=O)c2cc(C)n(C)n2)CC1 | inactive
O=C(NCCN1CCOCC1)c1ccc(/C=C2\Sc3ccccc3N(Cc3ccc(F)cc3)C2=O)cc1 | 10 (active)
C=CCn1c(SCc2ccc(C(=O)NCCO)cc2)nc2ccccc2c1=O | inactive
CN1CCN(C(CNS(=O)(=O)c2cccs2)c2cccnc2)CC1 (stereo not given) | inactive
OC(COc1cccc2ccccc12)CN1CCN(c2ccccn2)CC1 (stereo not given) | inactive
CC(C)CCN(C(=O)c1csnn1)C(C(=O)NC1CCCC1)c1ccccc1 (stereo not given) | inactive
COC(=O)c1cc(NC(=O)c2cccnc2)ccc1N1CCOCC1 | inactive
COc1ccccc1NC(=O)C1CCN(C(=O)c2ccc(C(C)(C)C)cc2)CC1 | inactive
COC(=O)c1ccc(NC(=O)Nc2ccc(C)cc2)cc1 | 7 (active)
CCOC(=O)c1cnc(COc2ccccc2Cl)[nH]c1=O | inactive
CCCCc1ccc(NC(=O)NCc2cccnc2)cc1 | inactive
CCOc1ccc(-c2cc(C(=O)N/N=C/c3ccc(O)cc3)c3ccccc3n2)cc1 | inactive
O=C(Nc1ccccc1)Nc1ccccc1C(=O)NCc1ccco1 | inactive
Cc1c(Br)c([N+](=O)[O-])nn1C(C)C(=O)Nc1nccs1 (stereo not given) | inactive
Cc1nn2c(c1-c1ccccc1)N=C(c1ccco1)CC2c1ccccc1 (stereo not given) | inactive
CN1CCc2ccccc2C1Cc1ccccc1NC(=O)c1sc2ccccc2c1Cl (stereo not given) | inactive
CC(C)(C)Cc1nnc(NC(=O)c2cc(-c3ccccc3)nc3ccccc23)s1 | 11 (active)
Cc1sc(NC(=O)c2ccc3ncsc3c2)c(C(N)=O)c1C | inactive
Cc1ccc(-c2nn(-c3ccccc3)cc2CN(Cc2ccccc2)C(=O)CCC(=O)O)o1 | inactive
O=C1OC(OC(=O)c2ccccc2Br)C(N2CCOCC2)=C1Cl (stereo not given) | inactive
O=C(c1cc(COc2ccc(F)c(F)c2)on1)N1CCOCC1 | inactive
